# Reference: PubChem BioAssay AID504682 (Southern Research Specialized Biocontainment Screening …, 2011)
# Measured potencies and affinities stand elsewhere. Calls of active or inactive are those of the source. No rule for the calls is given here.
# Test: cytotoxicity control, cell-based, set 2 (AID 504682)
# Details: HepG2 cytotoxicity; series mostly up to 50 µM
row,SMILES,outcome
1,COC(=O)C(C)Oc1ccc(-c2nccc(-c3ccccn3)n2)cc1 (centres undefined),inactive
2,O=C(CSc1nc(O)cc(=O)[nH]1)Nc1ccccc1,inactive
3,CCSc1nc(C)c(C)c(=O)[nH]1,inactive
4,COC(=O)c1ccc(CNc2c(N3CCCC3)c(=O)c2=O)cc1,inactive
5,Cc1ccc(NC(=O)C2C3/C=C\CCCCC32)cc1C (centres undefined),inactive
6,Cc1nc(SCC(N)=O)[nH]c(=O)c1C,inactive
7,COc1cc(NC(=O)C/C(C)=N/NC(=O)c2ccccn2)c(OC)cc1Cl,inactive
8,COC(=O)C(C)Oc1ccc(Cc2ncc(C(F)(F)F)cc2Cl)cc1 (centres undefined),inactive
9,CN(C(=O)CSc1nc2ccccc2c(=O)[nH]1)C1CCCCC1,inactive
10,CCSc1nc2ccccc2c(=O)[nH]1,inactive
11,Cc1cc(=O)[nH]c(=S)[nH]1,inactive
12,O=C(CSc1nc2ccccc2c(=O)[nH]1)NC1CCCCC1,inactive
13,O=c1[nH]c(=S)[nH]c2ccccc12,inactive
14,CCOC(=O)C(C)Sc1ncnc2c1nnn2-c1ccc(F)cc1 (centres undefined),inactive
15,CC(=NCc1ccc2c(c1)OCO2)C1=C(O)c2ccccc2C1=O,inactive
16,Cc1ccc(NC(=O)COC(=O)CCc2c[nH]c3ccccc23)cc1[N+](=O)[O-],inactive
17,COC(=O)CCc1nc2c(C#N)c(-c3ccc(Cl)cc3)ccn2n1,inactive
18,O=C(CSc1nccc(=O)[nH]1)Nc1ccc(Oc2ccccc2)cc1,inactive
19,O=C(CSc1ccccn1)NC1CCCCC1,inactive
20,CCc1ccc(/C=C2/C(=O)N(C)C(=S)N2CC(=O)OC)s1,inactive

row,SMILES,outcome
1,CCOC(=O)CSc1nc(C)c(C)c(=O)[nH]1,inactive
2,CCOC(=O)CNC(=O)[C@H](Cc1ccccc1)NC(=O)OCc1ccccc1,inactive
3,O=C(CSc1ncccn1)NC1CCCCC1,inactive
4,CCOC1OC(=O)C(Cl)=C1Nc1ccccc1C (centres undefined),inactive
5,Cc1nc(SCc2ccccc2Cl)[nH]c(=O)c1C,inactive
6,O=C(CSc1nc2ccccc2c(=O)[nH]1)NCc1ccc(Cl)cc1,inactive
7,O=C1C(Br)=Cc2cccc3cccc1c23,inactive
8,CCOC(=O)COc1ccc(/C=C2\NC(=S)N(CC)C2=O)cc1,inactive
9,O=C(CSc1nccc(=O)[nH]1)Nc1ccc(N2CCOCC2)cc1,inactive
10,Cc1nc(SCC(=O)NC2CCCCC2)[nH]c(=O)c1C,inactive
11,CC[N+](C)(CC)CCCCOc1ccc2c(c1)C(=O)c1cc(OCCCC[N+](C)(CC)CC)ccc1-2,inactive
12,COC(=O)C1CC(=O)N(c2ccc(OCc3ccccc3Cl)cc2)C1 (centres undefined),inactive
13,O=C(/C=C/c1ccccc1)N1CCN(CCN2C(=O)c3cccc4cccc(c34)C2=O)CC1,inactive
14,Cc1nc(SCC(=O)N(C)c2ccccc2)[nH]c(=O)c1C,inactive
15,Cc1[nH]c(=S)[nH]c(=O)c1C,inactive
16,Cc1c[nH]c(=S)[nH]c1=O,inactive
17,CCn1c2ccccc2c2cc(NC(=O)CSc3nc(C)cc(=O)[nH]3)ccc21,inactive
18,Cc1cc(=O)[nH]c(SCC(=O)Nc2ccccc2)n1,inactive
19,CCOC(=O)COn1c2c(c3c4no[n+]([O-])c4ccc31)CCCC2,inactive
